In all, about 650,000 compounds went through this assay and about 6,800 (1%) were called active. Rule as the data show it: active = activation above about 4.9%; inactive = the rest. The entries come from a sample that favours actives as a whole.

The target in this assay is G-protein coupled receptor 151 (Homo sapiens) (UniProt Q8TDV0). Put plainly: activators of human GPR151, primary screen, cell-based, PathHunter beta-arrestin, luminescence (AID 1508602).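 Also: 0% = median of compound wells and 100% = cells with positive control.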 Conditions: PathHunter beta-arrestin GPR151 cells, at 11.2 µM, active compounds read high.
Chain of G-protein coupled receptor 151 (Homo sapiens) (Q8TDV0 whole entry, looked up): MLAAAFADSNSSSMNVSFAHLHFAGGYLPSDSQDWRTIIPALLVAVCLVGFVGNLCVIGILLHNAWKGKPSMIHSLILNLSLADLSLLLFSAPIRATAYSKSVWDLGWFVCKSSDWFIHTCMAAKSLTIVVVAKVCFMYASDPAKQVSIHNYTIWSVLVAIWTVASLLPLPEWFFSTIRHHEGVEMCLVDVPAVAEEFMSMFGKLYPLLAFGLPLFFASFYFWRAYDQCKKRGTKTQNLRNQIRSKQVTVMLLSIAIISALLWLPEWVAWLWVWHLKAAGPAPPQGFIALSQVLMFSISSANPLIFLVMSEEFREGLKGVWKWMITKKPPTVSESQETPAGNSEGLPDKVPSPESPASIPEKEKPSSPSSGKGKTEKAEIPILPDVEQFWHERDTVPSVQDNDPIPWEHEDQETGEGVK
Consider `O=C(Nc1nc2c(ccc3ccccc32)s1)c1cccc(Oc2ccccc2)c1`, for which the activation is 1.27% (inactive).
The value for `COc1cccc2c1OCC(CN1CCN(C3CCCCC3)C(CCO)C1)=C2` (stereo unspecified) was 2.61% (inactive).
In the case of `O=C(CC1C(=O)NCCN1CCc1ccccc1)NCCCn1ncc2ccccc21` (stereo unspecified), the activation was 0.711% (inactive).
With `COc1cccc(C(=O)Nc2sc3c(c2C(N)=O)CCCCCC3)c1` the figure was 6.65% (active); with `COCCN1C(=O)CC(CC(=O)N(C)C(C)C)(c2ccccc2F)C1=O` (stereo unspecified), -1.69% (inactive).
The value for `O=[N+]([O-])c1ccc(-n2c(-c3ccccc3)nnc2-c2ccccc2)cc1` was -0.192% (inactive); that for `CN(Cc1nc(-c2ccc3c(c2)OCO3)no1)C1CCCc2ccccc21` (stereo unspecified) was 6.73% (active).
In the case of `CCN(CC)C(=O)C1CCCN(c2ncc(C)c(Nc3ccc(N4CCOCC4)cc3)n2)C1` (stereo unspecified), the activation is 0.13% (inactive).
With `COc1cc(/C=N/N=C2/NC(=O)CS2)ccc1OC(=O)c1ccccc1C` the figure was 10.4% (active); with `Cc1ccc(NC(=O)c2c[nH]c(=O)[nH]c2=O)cc1S(=O)(=O)N1CCCCC1`, -0.749% (inactive); with `COc1ccc(C(=O)COC(=O)c2ccc3ccccc3n2)c(OC)c1`, -0.989% (inactive).
The value for `COc1cc(C=O)ccc1OCc1ccc(Br)cc1` was -0.687% (inactive).
The value for `Cc1ccc(C(=O)Oc2ccccc2/C=N/N=C2\NC(=O)C(CC(=O)O)S2)cc1` (stereo unspecified) was 7.49% (active); that for `O=S(=O)(NCC(c1cccnc1)N1CCN(c2ccccc2)CC1)c1ccc(F)cc1` (stereo unspecified) was -1.39% (inactive); that for `Cn1ncc2c(Nc3cccc4ccccc34)ncnc21` was 2.47% (inactive).
On to `Cc1ccc2c(c1)N(C(=O)Cn1cc(-c3ccccc3)c(N(C)C)n1)CCO2`, for which the activation was -0.0851% (inactive).
For `CCOC(=O)C1=CN(c2ccc(C)cc2)C=C(C(=O)OCC)C1c1ccc(Cl)c(Cl)c1`, the activation is 1.19% (inactive).
The value for `COc1ccc(C2Nc3ccccc3C(=O)N2c2ccc(C)cc2)cc1COc1ccc(Cl)cc1` (stereo unspecified) was 2.56% (inactive); that for `COc1ccccc1C(=O)N/C(=C/c1ccc2c(c1)OCO2)C(=O)N1CCCCC1` was 0.0614% (inactive); that for `COc1cc(C=O)ccc1OCCOc1ccc(C=O)cc1OC` was -1.4% (inactive).
The value for `CCOc1ccccc1CNn1c(-c2ccc(OC)cc2)nc2ccccc2c1=O` was -1.68% (inactive); that for `CC(C)COC(=O)c1ccc(NC(=O)C2C3C=CC(C3)C2C(=O)O)cc1` (stereo unspecified) was 6.08% (active); that for `CCC(/C=C1\Sc2ccc(-c3ccccc3)cc2N1CC)=C\c1sc2ccc3ccccc3c2[n+]1CC` was -0.19% (inactive).
The value for `Cc1ccc(N=Cc2c(NCc3ccco3)nc3c(C)cccn3c2=O)cc1` was -0.949% (inactive).
On to `CCOC(=O)c1c(NC(=O)Nc2cccc(Cl)c2)sc2c1CCCC2`, for which the activation is 0.0535% (inactive).
As to `CCCCNC(=O)C1(c2ccc(OC)cc2)CCOCC1`, the activation is 7.05% (active).
With `CC(C)CC(=O)Nc1ccc(NC(=O)CC(C)C)c(Cl)c1` the figure was 0.466% (inactive).
`CC(C)Cn1c(=O)c2c(nc3n2CCCN3c2ccc(Br)cc2)n(C)c1=O`: the activation was -0.288% (inactive).
With `O=[N+]([O-])c1ccccc1S(=O)(=O)NCCSCc1ccc(Cl)cc1` the figure was -0.348% (inactive); with `CC(=O)Nc1cccc(-c2cnc3[nH]c(=O)n([C@@H](C)c4ccccc4)c3n2)c1`, 0.0611% (inactive).
The value for `O=C1CCC(CCNCCOc2ccccc2)N1CCc1ccccc1` (stereo unspecified) was 8.35% (active); that for `Cc1ccc(-c2nc(-c3ccccc3Cl)no2)cc1` was 0.675% (inactive); that for `CCOC(=O)c1c(NC(=O)c2cc(S(N)(=O)=O)c(Cl)cc2Cl)sc2c1CCC(C)C2` (stereo unspecified) was 0.0074% (inactive).
With `c1ccc(-c2ccccc2OCCNCCN2CCOCC2)cc1` the figure was -0.471% (inactive).
For `CC(C)CC(C(=O)Nc1ccc([N+](=O)[O-])cc1)N1C(=O)c2ccccc2C1=O` (stereo unspecified), the activation is 2.66% (inactive).
The value for `CC(C)(C)c1ccc(C(=S)NCCCn2ccnc2)cc1` was 1.31% (inactive); that for `CCCCN1C(=O)S/C(=C\c2ccc(O)c([N+](=O)[O-])c2)C1=O` was -1.5% (inactive).
The value for `COc1cc(C2C(C(=O)Nc3ccccn3)=C(C)NC3=C2C(=O)CCC3)cc(OC)c1OC` (stereo unspecified) was 0.722% (inactive); that for `COc1cccc2cc(C(=O)N(C)C)c(=O)oc12` was 5.93% (active).
On to `Cn1ncc2c(Nc3cccc(S(=O)(=O)Nc4cccc(C(F)(F)F)c4)c3)ncnc21`, for which the activation was -0.0154% (inactive).
The value for `C/C(=N\NC(=O)CCC(=O)N/N=C(\C)c1ccc(Cl)cc1)c1ccc(Cl)cc1` was 0.378% (inactive).
With `CCN(CC)C(=O)C1CCCN(c2nc(NCc3cccc(C(F)(F)F)c3)c3cc(OC)c(OC)cc3n2)C1` (stereo unspecified) the figure was -0.297% (inactive).
The value for `Cn1c2ccccc2c2nnc(SCC(=O)Nc3ccc(NC(=O)C4CC4)cc3)nc21` was 7.08% (active); that for `Brc1ccc(-c2cc(-c3ccccc3)c3cc(Br)ccc3n2)cc1` was 1.18% (inactive).
`Cc1ccc(NC(=O)c2cccc(N(C)C)c2)cc1NC(=O)c1ccc(O)cc1`: the activation is 8.84% (active).
Regarding `COc1ccccc1C(=O)N1CCN2C(=O)CN(C)C(=O)[C@H]2C1`, the activation is 1.54% (inactive).
The value for `O=C(C(Cc1ccccc1)N1C(=O)C2C3CCC(C3)C2C1=O)N1CCOCC1` (stereo unspecified) was 0.906% (inactive); that for `Cc1ccccc1C(=O)NCc1nc(-c2ccc(Cl)cc2)no1` was 6.7% (active).
With `COc1cc(NC(=O)c2cccc(Br)c2)ccc1NC(=O)c1ccco1` the figure was 0.388% (inactive); with `O=C(/C=N/Nc1ccc([N+](=O)[O-])cc1[N+](=O)[O-])c1ccco1`, 0.644% (inactive); with `CC(CO)(CO)NC(=S)NC(=O)c1ccccc1`, -2.1% (inactive).
`CCCCc1ccc(NC(=O)COC(=O)c2ccc([N+](=O)[O-])o2)cc1`: the activation is -2.13% (inactive).
With `Cc1ccc(Cn2c(=S)[nH]c3ccc(Cl)cc3c2=O)cc1` the figure was 0.529% (inactive); with `COc1ccc(NC(=O)c2nn3c(C(F)(F)F)cc(-c4ccccc4)nc3c2Br)c(OC)c1`, 2.64% (inactive).
The value for `C=CCOc1ccc(/C=C2\C(=O)N(c3ccc([N+](=O)[O-])cc3)N=C2c2ccccc2)cc1` was -2.33% (inactive); that for `CCc1nc(N2CCC(C(=O)O)CC2)c2oc3ccccc3c2n1` was -2.33% (inactive).
The value for `COc1ccc(OC)c(S(=O)(=O)Oc2ccc(Cl)c3cccnc23)c1` was 12.1% (active).
On to `Oc1ccc(Cn2cc[nH]c2=S)cc1`, for which the activation was 8.86% (active).
The value for `CCN1CCN(c2cc(Nc3cccc(OC)c3)c3c4c(onc24)-c2ccccc2C3=O)CC1` was -1.99% (inactive); that for `CNC(=O)CSc1nc2c(c(=O)n(C)c(=O)n2C)n1Cc1ccc(F)cc1` was 0.114% (inactive).
Regarding `COc1ccc(/C=C\C(=O)NCCc2cc3ccc(C)c(C)c3[nH]c2=O)cc1OC`, the activation was -0.187% (inactive).
